From paper PMC5540273 (PLoS ONE, 2017)

Legend:
Conditions in all cases: concentration: 1 μM, replicates: in singlicate; n = 1
MKK7 = test system: MKK7
MKNK1 = test system: MKNK1
MKNK2 = test system: MKNK2
MLCK = test system: T1, MLCK
T1 construct: gene MYLK3

MLK1 = test system: T2, MLK1
T2 construct: gene MAP3K9

MLK2 = test system: MLK2
MLK3 = test system: MLK3
MRCKA = test system: MRCKA
MRCKB = test system: T3, MRCKB
T3 construct: gene CDC42BPB

MST1R = test system: MST1R
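Note: KINOMEscan kinase panel screen.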

O=c1cc(N2CCOCC2)nc2n(Cc3cccc(C(F)(F)F)c3)ccn12 [GSK2297543]
%Inh (MKK7): 0%
%Inh (MKNK1): 0%
%Inh (MKNK2): 0%
%Inh (MLCK): 0%
%Inh (MLK1): 0%
%Inh (MLK2): 14%
%Inh (MLK3): 19%
%Inh (MRCKA): 0%
%Inh (MRCKB): 0%
%Inh (MST1R): 12%

O=C(Nc1cccc(-c2nn3ncccc3c2-c2ccnc(Nc3cccc(C(F)(F)F)c3)n2)c1)c1c(F)cccc1F [GSK299495]
%Inh (MKK7): 0%
%Inh (MKNK1): 0%
%Inh (MKNK2): 24%
%Inh (MLCK): 11%
%Inh (MLK1): 0%
%Inh (MLK2): 0%
%Inh (MLK3): 0%
%Inh (MRCKA): 58%
%Inh (MRCKB): 68%
%Inh (MST1R): 44%

Cc1nnc(-c2ccc3occ(-c4ccc(C(C)O)cc4)c3c2)o1 (stereo not drawn)
%Inh (MKK7): 0%
%Inh (MKNK1): 16%
%Inh (MKNK2): 0%
%Inh (MLCK): 14%
%Inh (MLK1): 6%
%Inh (MLK2): 14%
%Inh (MLK3): 0%
%Inh (MRCKA): 10%
%Inh (MRCKB): 0%
%Inh (MST1R): 15%

COCCNC(=O)c1ccc(-c2cc(C(=O)NC3CC3)cc(F)c2C)cc1 [GW868318]
%Inh (MKK7): 37%
%Inh (MKNK1): 22%
%Inh (MKNK2): 25%
%Inh (MLCK): 13%
%Inh (MLK1): 0%
%Inh (MLK2): 41%
%Inh (MLK3): 0%
%Inh (MRCKA): 0%
%Inh (MRCKB): 14%
%Inh (MST1R): 20%

COc1cc(Nc2nccc(N3CCC(NC(=O)c4cccc(NC(C)=O)c4)C3)n2)cc(OC)c1OC (stereo not drawn) [GSK1379754]
%Inh (MKK7): 32%
%Inh (MKNK1): 38%
%Inh (MKNK2): 98.6%
%Inh (MLCK): 1%
%Inh (MLK1): 67%
%Inh (MLK2): 50%
%Inh (MLK3): 53%
%Inh (MRCKA): 0%
%Inh (MRCKB): 0%
%Inh (MST1R): 20%

COc1ccc(CNC(=O)NC2CCN(c3ccnc(Nc4ccc(OC)cc4)n3)C2)cc1 (stereo not drawn) [GSK1379727]
%Inh (MKK7): 14%
%Inh (MKNK1): 0%
%Inh (MKNK2): 0%
%Inh (MLCK): 0%
%Inh (MLK1): 0%
%Inh (MLK2): 0%
%Inh (MLK3): 0%
%Inh (MRCKA): 0%
%Inh (MRCKB): 4%
%Inh (MST1R): 40%

Nc1nccc(-c2c(-c3ccc(F)cc3)ncn2C2CCN(CC(F)(F)F)CC2)n1 [SB-236560]
%Inh (MKK7): 30%
%Inh (MKNK1): 34%
%Inh (MKNK2): 35%
%Inh (MLCK): 0%
%Inh (MLK1): 0%
%Inh (MLK2): 0%
%Inh (MLK3): 2%
%Inh (MRCKA): 0%
%Inh (MRCKB): 14%
%Inh (MST1R): 17%

Cc1nnc(-c2ccc(C)c(-c3ccc(C(=O)Nc4ccc(NS(C)(=O)=O)cc4)cc3)c2)o1 [GW702865]
%Inh (MKK7): 0%
%Inh (MKNK1): 0%
%Inh (MKNK2): 0%
%Inh (MLCK): 12%
%Inh (MLK1): 5%
%Inh (MLK2): 0%
%Inh (MLK3): 7%
%Inh (MRCKA): 0%
%Inh (MRCKB): 0%
%Inh (MST1R): 13%

COc1cc2ncn(-c3cc(OCc4sccc4Cl)c(C(N)=O)s3)c2cc1OC [GSK448459]
%Inh (MKK7): 0%
%Inh (MKNK1): 0%
%Inh (MKNK2): 0%
%Inh (MLCK): 10%
%Inh (MLK1): 0%
%Inh (MLK2): 0%
%Inh (MLK3): 0%
%Inh (MRCKA): 4%
%Inh (MRCKB): 0%
%Inh (MST1R): 38%

O=C(c1ccc(-c2cc(-c3c[nH]nc3-c3ccccn3)ccn2)cc1)N1CCOCC1 [GW812171]
%Inh (MKK7): 24%
%Inh (MKNK1): 0%
%Inh (MKNK2): 0%
%Inh (MLCK): 0%
%Inh (MLK1): 0%
%Inh (MLK2): 34%
%Inh (MLK3): 0%
%Inh (MRCKA): 1%
%Inh (MRCKB): 12%
%Inh (MST1R): 0%

CN(C1=C(c2ccccc2)C(=O)NC1=O)c1ccccc1 [SB-334860]
%Inh (MKK7): 47%
%Inh (MKNK1): 5%
%Inh (MKNK2): 8%
%Inh (MLCK): 0%
%Inh (MLK1): 0%
%Inh (MLK2): 0%
%Inh (MLK3): 19%
%Inh (MRCKA): 18%
%Inh (MRCKB): 0%
%Inh (MST1R): 12%

O=C(Nc1n[nH]c2cc(-c3cccc(F)c3)ccc12)C1CC1 [SB-735464]
%Inh (MKK7): 19%
%Inh (MKNK1): 0%
%Inh (MKNK2): 29%
%Inh (MLCK): 35%
%Inh (MLK1): 0%
%Inh (MLK2): 0%
%Inh (MLK3): 4%
%Inh (MRCKA): 4%
%Inh (MRCKB): 0%
%Inh (MST1R): 15%

C[C@@H](Oc1cc(-n2cnc3ccc(NC(=O)NC(C)(C)C)cc32)sc1C(N)=O)c1ccccc1Cl [GSK346294]
%Inh (MKK7): 0%
%Inh (MKNK1): 0%
%Inh (MKNK2): 0%
%Inh (MLCK): 0%
%Inh (MLK1): 0%
%Inh (MLK2): 27%
%Inh (MLK3): 37%
%Inh (MRCKA): 12%
%Inh (MRCKB): 5%
%Inh (MST1R): 29%

CCc1ccnc(/C=C/c2n[nH]c3cc(Sc4ccccc4C(=O)NC)ccc23)c1
%Inh (MKK7): 0%
%Inh (MKNK1): 0%
%Inh (MKNK2): 0%
%Inh (MLCK): 1%
%Inh (MLK1): 9%
%Inh (MLK2): 4%
%Inh (MLK3): 20%
%Inh (MRCKA): 0%
%Inh (MRCKB): 1%
%Inh (MST1R): 16%

CC(C)(C)n1cnc2c(N)ncnc21 [SKF-97359]
%Inh (MKK7): 21%
%Inh (MKNK1): 54%
%Inh (MKNK2): 0%
%Inh (MLCK): 0%
%Inh (MLK1): 0%
%Inh (MLK2): 0%
%Inh (MLK3): 0%
%Inh (MRCKA): 0%
%Inh (MRCKB): 0%
%Inh (MST1R): 0%
